Source: PubChem (several laboratories)
ALR H2O2 inh: inhibitors of human ALR sulfhydryl oxidase, primary screen, biochemical, H2O2 detection, HRP-luminol luminescence, single point | FAD-linked sulfhydryl oxidase ALR (Homo sapiens), P55789 | purified ALR, DTT oxidation | inhibition, % (concentration not given with the values) | 290,000 compounds, 3.8% hits | AID 485317, 2010;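 active means mean replicate inhibition above about 79%, with every replicate also reaching it, limit read from the data; inconclusive means only one of the two criteria met; inactive means mean below limit and not every replicate reaching it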
Target sequence (P55789 whole entry, looked up): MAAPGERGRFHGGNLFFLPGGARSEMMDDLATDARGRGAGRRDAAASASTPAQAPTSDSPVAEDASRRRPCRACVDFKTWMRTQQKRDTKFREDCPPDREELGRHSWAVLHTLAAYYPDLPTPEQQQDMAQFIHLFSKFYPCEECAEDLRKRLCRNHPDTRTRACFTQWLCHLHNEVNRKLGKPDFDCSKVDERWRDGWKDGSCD
IDE cell inh: human IDE inhibitors in live cells, primary screen, fluorescence polarization, HEK cells, FAbetaB substrate | 320,000 compounds, 0.41% hits | inhibition, % at 5.59 µM | AID 434962, 2010 | FAbetaB cleavage | Insulin-degrading enzyme (Homo sapiens), P14735;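 active means percent inhibition above the average of all tested compounds plus 3 SD, set per screening campaign, cut at about 16% in these data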;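 further: IDE supplied by intact live HEK cells; FP after avidin binding of uncleaved biotin substrate so inhibition keeps polarization high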
PolyA inhibitor: polyadenylation inhibitors in yeast reporter cells, primary screen, luminescence, S. cerevisiae; 300,000 compounds, 0.02% hits; activity score, % at 12 µM; S. cerevisiae SKY197-pL101 polyadenylation reporter, beta-gal luminescence; efflux-impaired pdr1/pdr3 knockout yeast; score 100 = 6 SD above DMSO;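 active means lowest replicate activity score at least 50, where 100 means six control SD above control mean; inconclusive means lowest score under 50 but half or more replicates reach 50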;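 further: yeast exposed to compound for 9 h at 30 °C; higher score means more reporter readthrough which indicates perturbed polyadenylation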
CaV13 FRET inh: Disruptors of the CACNA1D IQ motif to Ca2+-dependent inactivation inhibitor domain association, primary screening, Förster resonance energy transfer in intact living …; HEK cells, CFP/YFP FRET ICDI-IQ, plate reader, 10 min; percent FRET-ratio fall versus neutral wells; inhibition, % at 12.3 µM; 340,000 compounds, 0.098% hits;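 active means mean replicate inhibition of at least 30% and at least 1% of replicates passing that level; inconclusive means only one of the two criteria is met; inactive means neither criterion is met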
PfM18AAP inh: PfM18AAP inhibitors, malaria aminopeptidase, primary screen, biochemical, QFRET, recombinant enzyme. M18 aspartyl aminopeptidase (Plasmodium falciparum 3D7). H-Glu-NHMec fluorogenic cleavage. inhibition, % at 7.35 µM. 290,000 compounds, 1.2% hits. AID 1822, 2009;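 active means inhibition above the campaign mean inhibition over all tested compounds plus 3 SD, cut at about 28% in these data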
IDE cell activ: human IDE activators in live cells, primary screen, fluorescence polarization, HEK cells, FAbeta-B substrate; FAbeta-B cleavage; 0% vehicle, 100% cell-free pure enzyme wells; activation, % at 5.96 µM; 340,000 compounds, 0.073% hits;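 active means activation above the mean of all tested compounds plus 3 SD, set per screening campaign, cut at about 17% in these data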
Of the large screens only hits and unclear results are named; the others gave an inactive call. Most compounds without a hit are left out; they make up all but 4.1% or so of the library.

CS/C(=N\S(=O)(=O)c1cccs1)NC(=O)CSc1nc2ccccc2s1	ALR H2O2 inh 98
Cc1ccc(NCCc2ccc(C)nc2)cc1	none (no result: CaV13 FRET inh)
CC1(C(=O)Nc2ccc3c(c2)OCCO3)CN(S(C)(=O)=O)CC(=O)N1Cc1cccs1 (centres undefined)	none (no result: ALR H2O2 inh, IDE cell inh, PolyA inhibitor, PfM18AAP inh, IDE cell activ)
O=C(CN1CCN(c2ccccc2)CC1)Nc1ccccc1Cl	ALR H2O2 inh 98
CCCC1CCc2c(sc(N)c2C(N)=O)C1 (centres undefined)	none (no result: ALR H2O2 inh, CaV13 FRET inh)
COc1ccc(NC(=O)CSc2nc3c(c(-c4cccs4)c2C#N)CN(C)CC3)cc1OC	ALR H2O2 inh 99
COc1ccc(-c2cn[nH]c2-c2ccc(OC)cc2O)cc1	ALR H2O2 inh 97
CC(=O)Nc1ccc(S(=O)(=O)Nc2nc3ccccc3nc2Sc2nncn2C)cc1	ALR H2O2 inh 99
CCCn1c(SCC(=O)Nc2cccc(F)c2)nc(O)cc1=O	ALR H2O2 inh 99 (no result: PolyA inhibitor, PfM18AAP inh)
C=CCOc1ccccc1C(=O)/C=C1/C(=O)Nc2ccccc21	PfM18AAP inh 31 (no result: ALR H2O2 inh)
CC(C)(C)NC(=O)COc1ccc(CNc2ncn[nH]2)cc1	none (no result: ALR H2O2 inh)
COc1cccc(/C=N/N2CCN(C3c4ccccc4-c4ccccc43)CC2)c1O	none
COc1ccc(CNC(=O)CC[C@H]2O[C@@H](n3ccc(=O)[nH]c3=O)[C@H](O)[C@@H]2O)cc1	none (no result: ALR H2O2 inh, IDE cell inh, PolyA inhibitor, PfM18AAP inh, IDE cell activ)
CCOc1ccc(CN(C)C(=O)CCl)cc1	none
CCn1c(=O)n(CC)c2cc(N3CCCC3)c(NC(=O)c3cc(Br)ccc3OC)cc21	PfM18AAP inh 30 (no result: IDE cell activ)
COc1ccc(NC(=O)CSc2nnc(-c3ccccn3)n2Cc2ccco2)cc1OC	ALR H2O2 inh 97
CCOc1ccc(/C=N/Nc2nc(C)cs2)c(O)c1	PfM18AAP inh 28 (no result: IDE cell inh)
Cc1ccc(-c2nc(-c3ccc(Cl)cc3)sc2CC(=O)O)c(C)c1	ALR H2O2 inh 99
CC(C)c1ccc(NC(=O)CCCC(=O)NCCc2ccccc2)cc1	none
O=c1oc2ccccc2cc1-c1csc(NN=C2CCCCC2)n1	ALR H2O2 inh 87 (no result: CaV13 FRET inh)
CC1CCCC(C)N1C(=O)COC(=O)c1cccs1 (centres undefined)	none (no result: PolyA inhibitor, PfM18AAP inh)
CC(C)c1ccc(CCNC(=O)CCNC(=O)c2ccc(Br)cc2)cc1	none
COc1ccc(S(=O)(=O)N(C(C)=O)c2ccc3oc(=O)sc3c2)cc1	IDE cell inh 25 (no result: ALR H2O2 inh)
COc1cc(-c2cc[n+](C)cc2)ccc1O	ALR H2O2 inh 99.0 (no result: PfM18AAP inh)
CC1=C(C(=O)N2CCCCCC2)CC(CC(=O)NCCCN(C)C)C(=O)N1Cc1ccc(C(C)(C)C)cc1 (centres undefined)	none (no result: ALR H2O2 inh, IDE cell inh, PolyA inhibitor, PfM18AAP inh, IDE cell activ)
C=CCNc1nc(Nc2cc(Cl)ccc2OC)nc(OC)n1	none
COc1ccccc1NC(=O)[C@@H]1CCCN1S(=O)(=O)c1ccc(Cl)cc1	none (no result: PolyA inhibitor, PfM18AAP inh)
COc1ccccc1N(CC(=O)N1CCOCC1)S(C)(=O)=O	none
O=C(CSc1nnc(-c2ccc3c(c2)OCO3)n1-c1ccccc1)c1ccc(Cl)cc1	none
Oc1ccc(N2CCN(Cc3ccc(OCCCN4CCCCC4)cc3)CC2)cc1	ALR H2O2 inh 99.2
CC(=O)Nc1cccc(NC(=O)CSc2nn3c(=O)c(C)nnc3s2)c1	ALR H2O2 inh 98 (no result: PfM18AAP inh)
Cc1nn(-c2cc(N3CCCCCC3)ccc2[N+](=O)[O-])c(=O)c2ccccc12	none
CCC1(C)N(O)C(C)(C)C(c2ccc(F)cc2)=[N+]1[O-] (centres undefined)	PfM18AAP inh 29
CSc1nnc(NC(=O)c2cccc(S(=O)(=O)N3CCOCC3)c2)s1	none (no result: CaV13 FRET inh)
COc1ccc(C2SCC(=O)N2c2ccc(OC)cc2)cc1 (centres undefined)	none
CC(C)C1C(C#N)=C(N)Oc2n[nH]c(-c3cccs3)c21 (centres undefined)	ALR H2O2 inh 82
C[C@H]1CN([C@@H](C)CO)S(=O)(=O)c2ccc(Br)cc2O[C@H]1CN(C)C(=O)Cc1ccccn1	none (no result: ALR H2O2 inh, IDE cell inh, PolyA inhibitor, PfM18AAP inh, IDE cell activ)
CCOC(=O)[C@@H](C)N1[C@@H](C)[C@H](c2ccccc2)Oc2ccc(Cl)cc2S1(=O)=O	none (no result: ALR H2O2 inh, IDE cell inh, PolyA inhibitor, PfM18AAP inh, IDE cell activ)
CCn1c(SCC(=O)Nc2cccc(C(C)=O)c2)nnc1C(C)C	ALR H2O2 inh 99
CCN(CC)c1ccc2c(c1)oc(=O)c1c(Cl)cc(=O)oc12	ALR H2O2 inh 97 (no result: CaV13 FRET inh)
C/C(=N\Nc1ccccn1)c1ccc(C#N)cc1	none
Cc1ccn(Cc2n[nH]c(=S)n2Cc2ccccc2)n1	ALR H2O2 inh 91
CC(=O)c1cccc(NC(=O)NCCc2c[nH]c3ccccc23)c1	none
COc1ccc(C(=S)N2CCCC2)cc1Br	none
Cc1cccc(NC(=O)CCc2nc3sc4c(c3c(=O)[nH]2)CCCC4)c1	none (no result: PfM18AAP inh)
CCc1ccc(OCCNC(=O)c2ccco2)cc1	none
COc1ccc(/C=C/C(=O)NC(=S)Nc2ccc(S(=O)(=O)Nc3ccc(OC)nn3)cc2)cc1	none
CC1CCN(Cc2ccc(NC(=O)CC3Oc4ccccc4NC3=O)cc2)CC1 (centres undefined)	ALR H2O2 inh 92, CaV13 FRET inh 52
CCc1c(O)nc(SCC(=O)Nc2ccccc2OC)[nH]c1=O	ALR H2O2 inh 99.2
O=C(Nc1ccccc1C(=O)O)/C(=C/c1ccc([N+](=O)[O-])cc1)NC(=O)c1ccc(Br)o1	none
COc1ccc(/C=C2\Oc3cc(OCC(=O)N4CCC(C(=O)O)CC4)ccc3C2=O)c(OC)c1OC	ALR H2O2 inh 91, IDE cell activ 23 (no result: CaV13 FRET inh)
CCc1cc(C(=O)c2ccc(OC)cc2)c(NC(=O)COCC(=O)O)s1	none (no result: ALR H2O2 inh)
Cc1ccc(C(=O)NCc2nc3ccccc3[nH]2)o1	none
COc1cc(-c2nc3cnccn3c2NC(C)(C)CC(C)(C)C)ccc1O	ALR H2O2 inh 99.2
COc1ccccc1CNC(=O)[C@@H]1CCCN1S(=O)(=O)c1ccc(C)cc1	none (no result: ALR H2O2 inh)
Cc1cccc2sc(NC(=O)c3cccc(S(=O)(=O)N4CCc5ccccc54)c3)nc12	none
O=C(O)CCC(=O)Nc1ccc2c(c1)Cc1cc(NC(=O)CCC(=O)O)ccc1-2	ALR H2O2 inh 99
CN(C)CCn1c2c(c(SCC(=O)Nc3ccc4c(c3)OCCO4)nc1=O)CCC2	ALR H2O2 inh 97 (no result: PfM18AAP inh)
